D2 PAM-1 – Beta-Arrestin HTS for Positive Allosteric Modulators of the Human D2 Dopamine Receptor: Potentiators; potentiation, % (concentration not given with the values); D(2) dopamine receptor (Homo sapiens), P14416; hit rate 0.23% among 360,000; DiscoveRx D2 beta-arrestin cells, luminescence, 90 min; 100% = 57 uM dopamine signal; in the data active = potentiation above about 50%; inconclusive = mostly about 30% to 49%
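PathHunter beta-arrestin assay in DiscoveRx D2 cells. Compounds were added with an EC20 of dopamine (50 nM final) for 90 min at 37 deg C. Luminescence was read 1 h after detection reagent, with 57 uM dopamine as the EC100 control.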
D2 antagonist – HTS Assay for Allosteric Antagonists of the Human D2 Dopamine Receptor: Primary Screen for Antagonists | HEK293 TREx D2 cells, calcium flux, dopamine EC80 | hit rate 2% among 340,000 | inhibition, % at 10 µM; in the data active = inhibition above about 30%; inactive = below that, where a call was filed; note: 0% is about no effect
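Cells plated overnight at 30 C with tetracycline; no-wash calcium dye, 30–90 min RT; 10 s baseline; compound pinned; 180 s read; EC80 dopamine added; another 180 s read.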
D2 PAM-2 – HTS Assay for Positive Allosteric Modulators of the Human D2 Dopamine Receptor: Primary Screen for Potentiators. D(2) dopamine receptor (Homo sapiens), P14416. HEK293 T-REx D2, calcium flux, EC20 dopamine potentiation. potentiation, % at 10 µM. hit rate 0.34% among 340,000. AID 485347, 2010;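 active = potentiation over 3 SD above the plate norm, cut at about 30% in these data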; note: 0% is about no effect
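Tetracycline-induced Hek293 Trex D2 cells, force-coupled to calcium, loaded with no-wash calcium dye. Compound added with 180 s kinetic read for agonism, then EC20 dopamine and a further 180 s read for potentiation.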
Anesthetic bind – qHTS Assay for Identification of Novel General Anesthetics; AID 485281, 2010; hit rate 0.074% among 350,000; Potency, µM (series often up to 77.5 µM), inactives show top-dose activity change, negative = displacement, actives largely listed as inhibitors; apoferritin/1-aminoanthracene competitive binding, fluorescence; Ferritin light chain (Equus caballus), P02791; note: potency is the fitted concentration of half-maximal effect; % is set by controls: 0 for no effect and ±100 for the full control effect; nearly all actives have a fitted effect of over 20% in size
Target sequence (P02791 2-175 limits assumed): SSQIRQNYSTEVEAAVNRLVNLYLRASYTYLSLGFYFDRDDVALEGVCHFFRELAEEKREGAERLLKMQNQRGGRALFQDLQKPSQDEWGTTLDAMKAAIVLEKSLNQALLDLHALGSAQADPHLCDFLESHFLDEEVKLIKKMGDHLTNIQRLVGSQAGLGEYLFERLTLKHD
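Apoferritin-based anesthetic binding model; compound displacement of fluorescent 1-AMA measured as endpoint fluorescence after 10 minutes at room temperature, scaled to free-ligand and complex controls.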
D2 ag-1 – HTS Assay for Allosteric Agonists of the Human D2 Dopamine Receptor: Primary Screen for Agonists; activation, % at 2 µM; hit rate 0.53% among 340,000; HEK293 T-REx D2 cells, calcium flux agonist mode;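 active = activation over 3 SD above normal in the single-dose calcium agonist read, cut at about 30% in these data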; note: 0% is about no effect
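Agonism is scored from calcium flux in a force-coupled, inducible HEK293 cell line expressing D2, read kinetically for 180 s after compound addition against dopamine controls.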
D2 ag-2 – Beta-Arrestin HTS for Positive Allosteric Modulators of the Human D2 Dopamine Receptor: Agonists | D(2) dopamine receptor (Homo sapiens), P14416 | DiscoveRx PathHunter D2 beta-arrestin, luminescence, 90 min; 100% = 57 uM dopamine signal | activation, % (no concentration beside the values) | hit rate 0.084% among 360,000; in the data active = activation above about 40%; inconclusive = between about 15% and that limit
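DiscoveRx PathHunter D2 beta-arrestin cells (2,100/well) attached overnight, then compound-stimulated 90 min at 37 C in HBSS/10 mM HEPES/0.1% Tween-20 buffer; beta-galactosidase complementation read by luminescence after 1 h at ambient temperature. Dopamine 57 uM final (EC100) as control.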
D3 arrestin ag – qHTS of D3 Dopamine Receptor Agonist: D3 Dopamine Receptor B-arrestin Agonist Confirmatory Assay; shares compounds with D2 ag-1; DiscoveRx D3 beta-arrestin cells, luminescence, 90 min; Potency, µM (titrated, usually from 76.9 µM), for the others: at the highest dose activation, hits mostly activators; hit rate 4% among 2,300;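 note: potency is the fitted concentration of half-maximal effect; 100% = dopamine control response; nearly all actives have a fitted effect of over 70% in size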
Target sequence (P35462 whole entry, looked up): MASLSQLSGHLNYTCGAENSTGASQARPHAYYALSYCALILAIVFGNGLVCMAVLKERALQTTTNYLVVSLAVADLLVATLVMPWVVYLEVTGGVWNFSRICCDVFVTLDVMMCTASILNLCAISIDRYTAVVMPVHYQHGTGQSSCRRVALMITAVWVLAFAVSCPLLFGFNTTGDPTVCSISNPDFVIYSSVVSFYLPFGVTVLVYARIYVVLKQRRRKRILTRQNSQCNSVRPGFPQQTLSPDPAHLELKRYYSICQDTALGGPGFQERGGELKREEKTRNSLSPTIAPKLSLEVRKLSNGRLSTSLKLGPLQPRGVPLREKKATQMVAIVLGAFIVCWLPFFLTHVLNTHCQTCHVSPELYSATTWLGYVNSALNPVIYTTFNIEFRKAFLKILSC
D2 ag-3 – qHTS of D3 Dopamine Receptor Agonist: D2 Dopamine Receptor B-arrestin Agonist Counterscreen. Potency, µM (titrated, usually from 76.9 µM), without a hit: top-dose activation, hits mostly activators. shares compounds with D2 ag-1. DiscoveRx PathHunter D2 beta-arrestin, luminescence, 90 min; response scale: percent relative to full dopamine signal. hit rate 5.9% among 2,300; note: potency is the fitted concentration of half-maximal effect; % of control where 0% means no effect; nearly all actives have a fitted effect of over 70% in size
Numbers without * were called inactive; ? = inconclusive; nt = not tested or not shown; [ ] = remark or other dose. Sampled rows, rich in hits. Any-hit rate of the full collection: about 2.5%. Unless noted, calls come from the whole dose curve; as a rule, active = well fitted curve in the direction sought with a large enough effect; inconclusive = small, poorly fitted or top-dose-only effect, or another doubt; inactive = no such curve, though single readings can be large; an effect the other way counts as inactive or inconclusive.

SMILES	D2 PAM-1	D2 antagonist	D2 PAM-2	Anesthetic bind	D2 ag-1	D2 ag-2	D3 arrestin ag	D2 ag-3
O=C1c2cccc3cccc(c23)C(=O)N1c1ccc(O)cc1	-1	4	-2	-5%	0	3	nt	nt
CC(Oc1ccc(Br)cc1)C(=O)NNC(=O)CCN1CCN(c2ccccc2)CC1 (stereo unspecified)	-36	61*	-15	nt	38*	4	39%	?
Cc1oc2ccc(O)cc2c1C(=O)c1ccc(Cl)cc1	-12	8	-3	?	0	2	nt	nt
CC(OC(=O)c1ccc(-n2cnnn2)cc1)C(=O)Nc1ccccc1[N+](=O)[O-] (stereo unspecified)	23	16	10	nt	0	2	11%	25%
CC(C)/C=C/CN1CCC(Oc2ccc(C(=O)N3CCCC3)cc2)CC1	nt	nt	nt	-8%	nt	nt	-7%	0%
CCOC(=O)C(NC(=O)c1ccccc1Cl)(Nc1ccc(C(F)(F)F)cc1)C(F)(F)F (stereo unspecified)	-5	-9	3	-9%	29	-3	-7%	-2%
Cc1nc(-c2ccc(O)c(O)c2)cs1	?	nt	nt	?	nt	6	nt	nt
CCN1CCc2c(sc(NC(=O)c3ccc(C(=O)c4ccccc4)cc3)c2C(N)=O)C1	-9	5	-19	?	74*	-3	-8%	2%
O=C(CN1CCCC1)Nc1cc(C(F)(F)F)cc(C(F)(F)F)c1	-10	24	-21	-5%	51*	3	-17%	19%
O=C(CCN1CCN(S(=O)(=O)c2ccc(Cl)cc2)CC1)Nc1ccccc1F	-1	10	8	0%	0	2	nt	nt
CN(CC(=O)Nc1ccc2c(c1)OCCO2)CC(=O)Nc1ccc(F)c(F)c1F	-23	nt	nt	nt	nt	3	nt	nt
COc1ccc(-c2cc(C(=O)NCc3cn(C)nc3C)c3ccccc3n2)cc1OC	1	-14	10	3%	-1	-1	nt	nt
CC(OC(=O)Cc1c(F)cccc1Cl)C(=O)NC1CCCCC1C (stereo unspecified)	-2	-9	-12	nt	1	-5	-5%	-2%
COc1ccc(C(=O)/C=C/C(=O)N(CC(=O)NCCC(C)C)Cc2cccs2)c(O)c1	-20	2	-9	?	3	1	nt	nt
O=C(COc1cc2oc(=O)c3c(c2cc1Cl)CCC3)NCCCN1CCCC1=O	-18	11	0	-22%	1	-2	nt	nt
CCn1cc2nc(SCc3cccc(C(F)(F)F)c3)n(Cc3ccc(Cl)cc3)c(=O)c2n1	nt	nt	3	57%	1	nt	nt	nt
COCCNC(=S)Nc1cc2oc3ccccc3c2cc1OC	-12	30*	-19	-15%	57*	2	-4%	17%
O=C1C2CCCN2C(=O)N1CCCN1CCN(c2cccc(Cl)c2)CC1 (stereo unspecified)	-24	31*	-29	0%	26	2	-13%	0%
CCC1(CC)NC(=O)N(CC(=O)OCC(=O)Nc2ccc(OC(F)(F)F)cc2)C1=O	-3	61*	6	nt	1	0	-1%	-2%
Cc1ccc(S(=O)(=O)NC(=O)c2ccc(Br)o2)cc1	-14	-26	-1	5%[110 µM]	-1	-3	nt	nt
Cc1cc(C)n2nc(-c3ccc(F)cc3)nc2n1	-6	nt	nt	-9%	nt	3	27%	-5%
Oc1ccc(N2CCN(c3ncnc4sc(-c5ccccc5)cc34)CC2)cc1	14	-1	-1	-9%	3	6	nt	nt
CC1CCCN(S(=O)(=O)c2cccc(C(=O)NCc3ccco3)c2)C1 (stereo unspecified)	-5	nt	nt	nt	nt	3	nt	nt
Cn1c(=O)oc2cc(S(=O)(=O)NCCN3CCN(c4ccccc4F)CC3)ccc21	-8	77*	-24	-7%	55*	1	12%	22%
COCC1CCN(C(=O)c2cc(COc3cncc(Cl)c3)on2)C1 (stereo unspecified)	-4	8	10	-15%	-1	-1	nt	nt
SMILES	D2 PAM-1	D2 antagonist	D2 PAM-2	Anesthetic bind	D2 ag-1	D2 ag-2	D3 arrestin ag	D2 ag-3
CCN(CC)CCCNC(=O)CC1Sc2ccccc2NC1=O (stereo unspecified)	-5	17	-10	-2%	22	1	-13%	6%
COc1ccc(CC(=O)NNC(=O)COc2ccc3ccccc3c2)cc1	-8	1	12	-9%	0	-2	nt	nt
COc1ccc(C(=O)N2CCN(CCCc3ccccc3)CC2)cc1OC	-16	-24	-19	-2%	40*	-1	?	12%
COC(=O)c1ccc(C2C(C(=O)c3ccco3)=C(O)C(=O)N2c2cc(C)on2)cc1 (stereo unspecified)	-7	-5	-1	-8%	-1	1	nt	nt
CN(c1ccccc1)S(=O)(=O)c1ccc(NC(=O)c2nc(S(C)(=O)=O)ncc2Cl)cc1	-63	3	8	?	6	-11	-21%	-11%
Fc1ccccc1CN1CCN(c2ncccn2)CC1	?	84*	-21	-6%	84*	98*	?	7.9µM*
Cc1cccc(N2C(=O)c3cccc4c(N(C)CCO)ccc(c34)C2=O)c1	-7	7	1	57%	0	-10	-5%	3%
COc1ccc(CCNC(=O)CCn2c(=O)[nH]c3cc(OC)c(OC)cc3c2=O)cc1OC	17	13	-4	-6%	0	-1	nt	nt
Cc1cccc(C)c1OCC(O)CN1CCN(c2ccccn2)CC1 (stereo unspecified)	?	78*	-19	-11%	77*	?	0.2µM*	5µM*

Screens (PubChem BioAssay)
